# Screening data as filed in PubChem BioAssay.
# Pf apPOL block: Pf-apPOL DNA polymerase inhibition. Recombinant Pf-apPOL, molecular beacon fluorescence, 1.5 h. inhibition, % at 10 µM. 210,000 compounds, 0.25% hits. AID 1794808
# mHTT CaM bind: mHTT-calmodulin interaction abrogation; 190,000 compounds, 3.6% hits; AID 1671202; inhibition, % at 15 µM; AlphaScreen His-mHTT/GST-CaM binding, luminescence;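 also: 0% = both proteins with DMSO and 100% = one protein alone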
# * hit, by the source's call; nt = no result given; ! = not active in a repeat. The entries come from a sample that favours hits as a whole. Rule as the data show it: active = inhibition above about 50%; inactive = the rest.
SMILES,Pf apPOL block,mHTT CaM bind
CCCC1c2cccn2CCN1C(=O)Nc1ccc(F)cc1 (centres undefined),-5,9
N#CCCn1c2c(c3ccccc31)CCCC2,-8,22
COc1ccc(NC(=O)c2cc(OC)c(OC)cc2[N+](=O)[O-])cc1,-3,3
CC1=NN(c2ccccc2)C(=O)/C1=C/c1ccc(-c2cccc([N+](=O)[O-])c2)o1,-9,5
O=C(c1n[nH]c2ccccc12)N1CCc2nc3cc(-c4ccccc4)[nH]n3c(=O)c2C1,5,16
C=CCOc1ccc(C(=O)Nc2ccccn2)cc1,-5,-7
COCOCCn1cc(CN2CCS(=O)(=O)N(Cc3ccc(-c4ccc(C)cc4)cc3)C(C(C)C)C2=O)nn1 (centres undefined),-12,10
COc1ccc(C2=NN3C(C2)c2cccc(OC)c2OC32CCCCC2)cc1 (centres undefined),-20,50
CSc1ccc(C2CC(c3cccs3)Nc3nnnn32)cc1 (centres undefined),2,0
CCOc1ccc(CC(=O)N2CCCC2c2ccc(C)cc2)cc1 (centres undefined),-3,6
Brc1ccc(C2Oc3ccccc3C3CC(c4cccs4)=NN32)o1 (centres undefined),-57,100*
O=C(NCc1ccccc1)NCC(O)c1ccc(C(F)(F)F)cc1 (centres undefined),-33,-10
O=C(NC1CCCC1)c1ccc2ncc3c(=O)n(-c4ccc(Cl)cc4)[nH]c3c2c1,5,86*
O=C(NCCOc1cccc2cccnc12)c1ccc(Cl)cc1Cl,-2,1
CCN(CC)C(=O)Cn1cc(/C=C2\C(=O)NC(=O)N(c3cccc(C)c3C)C2=O)c2ccccc21,-5,56*
COc1ccc(-c2ccoc2)cc1[C@H]1[C@H]2C=CC[C@@H](C)[C@@H]2C(=O)N1Cc1ccccc1,0,86*
O=[N+]([O-])C1=C(Nc2ccc(Cl)c(Cl)c2)CS(=O)(=O)C1,-3,75*
COc1cc(C2Oc3ccc(Cl)cc3C3CC(c4ccco4)=NN32)cc(OC)c1OC (centres undefined),-20,63*
COc1cccc(CNC(=O)N2CCC(c3nc(C(=O)N(C)C)c(C)o3)CC2)c1,3,2
CNC(=O)N1CCc2[nH]cnc2C1c1ccccn1 (centres undefined),-8,94*
Cc1cc(NC(=O)CSc2nnc(C3COc4ccccc4O3)o2)no1 (centres undefined),5,72*
COc1cccc(N2CCN(C(=O)c3sc4cccc(F)c4c3OC)CC2)c1,1,26
COc1ccc(C(C[N+](=O)[O-])Sc2cccc3cccnc23)cc1 (centres undefined),-4,100*
CC1=NN(c2ccc(Br)cc2)C(=O)/C1=C/c1ccc(-c2ccc3c(c2)C(=O)NC3=O)o1,-1,6
COc1nccnc1NS(=O)(=O)c1ccc(NC(=O)c2ccccc2Cl)cc1,-8,18
SMILES,Pf apPOL block,mHTT CaM bind
O=C(Nc1nnc(-c2ccsc2)o1)c1cc(-c2ccccc2)on1,-228,-4
O=C1C2=C(Nc3[nH]c(=O)[nH]c(=O)c3C2c2ccc(Cl)cc2)c2ccccc21 (centres undefined),-4,67*!
CC1(C)CC(=O)C2=C(C1)OC(N)=C(C#N)C2c1cn(-c2ccccc2)nc1-c1ccc(Cl)cc1 (centres undefined),1,100*
COc1cccc(CNc2ccccc2)c1,-2,4
Cc1ccccc1N1C(=O)NC(=O)/C(=C\c2cn(CC(=O)Nc3ccccc3)c3ccccc23)C1=O,0,64*
C=CCNS(=O)(=O)c1ccc(F)c(C(=O)Nc2cc(Cl)ccc2OC)c1,30,5
O=C(NCCNc1ccc(Nc2ccccn2)nn1)Nc1ccc(F)c(Cl)c1,-5,100*
CSc1ccc(/C=C2/N=C(c3ccc(Br)o3)OC2=O)cc1,-3,16
CSCCC(C(=O)O)n1c(O)c(C2=c3cc(Br)ccc3=NC2=O)sc1=S (centres undefined),nt,51*
CC(C)(C)n1nc2c(c1NC(=O)C(=O)NCc1c(F)cccc1F)CSC2,-1,60*
CCOc1ccc(N=c2scc(-c3ccc(C)cc3)n2C)cc1,-2,8
O=C(CCc1ccccc1)N1N=C(c2ccc(Cl)cc2)CC1(O)C(F)(F)F (centres undefined),-13,-8
COc1ccc(OC)c(/C=C2\N=C(c3ccc(Cl)c([N+](=O)[O-])c3)OC2=O)c1,-3,68*
Cc1ccc(S(=O)(=O)OC2COC3C(OS(=O)(=O)c4ccc(C)cc4)COC23)cc1 (centres undefined),-4,nt
N#Cc1c(-c2ccccc2)cc(-c2cccs2)nc1Br,-4,-9
O=C(c1cccc(F)c1)N1CCC(N2CCC(C(=O)N3CCOCC3)CC2)CC1,0,3
O=C1NN(c2ccc(Cl)c(Cl)c2)C(=O)/C1=C/c1ccc(-c2ccc3c(c2)COC3=O)o1,56*,60*
Cc1ccc(C(=O)N2CCC(CCNS(=O)(=O)c3ccc(Cl)cc3)CC2)cc1,-3,26
O=C(c1ccc(F)cc1F)N1CCC(CCOc2ccccc2)CC1,-4,-18
Brc1ccccc1-c1nnc2n1N=C(c1ccccc1)CS2,-4,31
O=C(Nc1nnc(-c2ccco2)o1)c1cnccn1,-7,-9
O=C1C(Nc2cccc(Cl)c2)=C(N2CCCCC2)C(=O)c2ccccc21,1,68*
Cc1ccc(-c2nc3cc(C)ccn3c2NC(=O)C(Cl)Cl)cc1,-1,57*
O=c1c2cc(F)ccc2ncn1C1CCN(S(=O)(=O)c2ccc(F)cc2)CC1,2,-12
Cc1cccc(Cn2ncc(O)c(Cl)c2=O)c1,-4,-4
SMILES,Pf apPOL block,mHTT CaM bind
O=C(NCc1ccncc1)c1cccc(N2CCNC(c3ccccc3)C2)n1 (centres undefined),-13,1
c1ccc(Cn2cc(-c3noc(-c4ccccc4)n3)nn2)cc1,-1,-10
CCCC(=O)Nc1ccc(Oc2ccc(F)c(C)c2)nc1,-7,-14
CC(=O)N1CCCC1c1nc2cc(-c3ccc(F)cc3F)ccc2o1 (centres undefined),-4,42
CN(C)CCNC(=O)C1CCN(Cc2cc3ccccc3n2Cc2ccccc2)CC1,5,100*
O=C(Nc1ccc(F)cc1)C1CCN(c2ccccc2Br)C1=O (centres undefined),-1,1
O=C(Nc1ccc(O)c(-c2nc3ccccc3s2)c1)c1ccc([N+](=O)[O-])cc1,0,-1
COc1cccc(C2=N/C(=C/c3ccc4c(c3)OCO4)C(=O)O2)c1,-2,12
COc1ccccc1-n1nc(C(=O)N2CCC(Cc3ccccc3)CC2)c2ccccc2c1=O,-2,58*
CC1CC(C)CN(S(=O)(=O)c2ccc(F)c(C(=O)NCCc3ccccc3Cl)c2)C1 (centres undefined),-7,-7
Cc1ccc(-c2nc3ccccc3s2)cc1NC(=O)c1cccnc1Cl,-1,8
CCOc1ccc(NC(=O)c2ccc(-c3ncccc3NC(=O)CC)cc2)cc1,-3,8
Cc1cc[n+](C2C(c3ccc(Br)cc3)C(C#N)=C(S)NC2(O)C2CC2)cc1 (centres undefined),-7,89*
COc1ccc(CNc2ccccc2SC)cc1OC,3,15
O=[N+]([O-])c1ccc(-c2csc(N3CCCC3)n2)cc1,-2,-2
Cc1c(N2CCOCC2)c(C)n(Cc2cccc(F)c2)c1C(=O)NC1CC1,2,11
CC1CCCCN1S(=O)(=O)c1ccc(C(=O)Nc2nc(-c3ccccn3)cs2)cc1 (centres undefined),-9,100*
O=C1CCC(=O)N1CCCCCCN1C(=O)CCC1=O,nt,-7
O=C1CSC(c2cn(-c3ccccc3)nc2-c2ccccc2)N1Cc1cccnc1 (centres undefined),-4,30
